High-throughput results (PubChem)
Pol eta inh: inhibitors of human DNA polymerase eta; actives 1.2% (n = 390,000); Q9Y253; recombinant Pol eta, fluorescent DNA replication assay; Potency, µM (series often up to 114 µM), without a hit: at the highest dose activity change, negative = inhibition, actives largely listed as inhibitors; note: % is set by controls: 0 for no effect and ±100 for the full control effect
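Pol eta at 10 nM preincubated with compounds 15 min at room temperature; reaction started with fluorescent substrate (50 nM final) and read kinetically at 0 and 10 min.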
POLB inh: inhibitors of human DNA polymerase beta. P06746. Pol beta primer extension/strand displacement, fluorescence kinetic. Potency, µM (top dose mostly 114 µM), for the others: top-dose activity change, negative = inhibition, hits mostly inhibitors. actives 1.3% (n = 340,000); note: % is set by controls: 0 for no effect and ±100 for the full control effect
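Pol beta (10 nM) was preincubated with compound for 15 min at room temperature. The reaction was then started with 50 nM substrate and read immediately and after a further 10 min at room temperature.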
WRN inhibitor: WRN helicase (human) inhibition; Q14191; WRN helicase unwinding, fluorescent forked duplex, kinetic; Potency, µM (series often up to 114 µM), for the others: at the top dose activity change, negative = inhibition, hits mostly inhibitors; actives 0.46% (n = 360,000); AID 651768; note: % is set by controls: 0 for no effect and ±100 for the full control effect; nearly all actives have a fitted effect of over 55% in size
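Enzyme (20 nM final) and test compound sit together 15 min at room temperature before substrate addition. Substrate is a single-forked duplex oligonucleotide (100 nM) labelled with fluorophore and quencher, with 2 mM ATP; helicase unwinding raises red fluorescence, read kinetically.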
Pol kappa inh: inhibitors of human DNA polymerase kappa; Q9UBT6; purified Pol kappa, fluorescent DNA synthesis assay, 10 min; Potency, µM (doses to about 107 µM), for inactives: at the top dose activity, negative = inhibition, hits mostly inhibitors; actives 0.53% (n = 400,000); note: % is set by controls: 0 for no effect and ±100 for the full control effect
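Here, compound and 10 nM enzyme are combined for 15 min at room temperature; adding 50 nM substrate (final) starts DNA synthesis, tracked by fluorescence at 0 and 10 min against buffer-only wells.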
FEN1 inhibitor: inhibitors of human flap endonuclease 1; P39748; Recombinant FEN1 flap cleavage, fluorescence, 15 min; Potency, µM (series often up to 114 µM), inactives show top-dose activity change, negative = inhibition, most hits filed as inhibitors; actives 0.35% (n = 390,000); note: % is set by controls: 0 for no effect and ±100 for the full control effect; nearly all actives have a fitted effect of over 65% in size
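In this screen, 50 nM flap DNA substrate was added to 10 nM FEN1 pretreated with compound for 15 min at room temperature; cleavage was followed with reads at 0 and 15 min, and Hill fitting gave concentration–response parameters.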
POLI inh: blocks human DNA polymerase iota activity. Q9UNA4. Potency, µM (top dose mostly 115 µM), without a hit: at the top dose activity, negative = inhibition, actives largely listed as inhibitors. actives 1% (n = 390,000). Pol iota fluorescent replication assay, 10 min. AID 588590
Target sequence (Q9UNA4 whole entry, looked up): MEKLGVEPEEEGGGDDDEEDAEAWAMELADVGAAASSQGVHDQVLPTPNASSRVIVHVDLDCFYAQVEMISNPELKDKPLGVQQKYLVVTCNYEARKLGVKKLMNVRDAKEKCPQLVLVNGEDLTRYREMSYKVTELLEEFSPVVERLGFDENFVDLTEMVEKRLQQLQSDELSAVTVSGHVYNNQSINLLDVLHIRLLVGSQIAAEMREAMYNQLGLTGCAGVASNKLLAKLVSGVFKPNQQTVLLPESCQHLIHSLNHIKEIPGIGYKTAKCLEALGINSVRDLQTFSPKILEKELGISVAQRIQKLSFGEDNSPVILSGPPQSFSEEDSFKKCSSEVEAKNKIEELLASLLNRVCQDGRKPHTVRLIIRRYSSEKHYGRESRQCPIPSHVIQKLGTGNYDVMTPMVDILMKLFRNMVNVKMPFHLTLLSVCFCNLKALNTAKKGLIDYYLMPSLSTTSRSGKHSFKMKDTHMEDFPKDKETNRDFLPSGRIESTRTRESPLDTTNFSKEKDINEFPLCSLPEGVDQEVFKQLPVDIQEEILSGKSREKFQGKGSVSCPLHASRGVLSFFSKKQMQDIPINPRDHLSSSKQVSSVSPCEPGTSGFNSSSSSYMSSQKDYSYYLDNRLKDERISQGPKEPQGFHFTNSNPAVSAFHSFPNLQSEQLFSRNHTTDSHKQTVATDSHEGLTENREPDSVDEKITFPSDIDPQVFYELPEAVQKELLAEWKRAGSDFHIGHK
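Fluorescent replication assay read twice, at 0 min and 10 min after adding 50 nM (final) substrate. Enzyme (10 nM) and compounds were first incubated 15 min at room temperature; enzyme-free buffer wells were negative controls.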
Active calls of the source: *; ? = inconclusive; / = no result given; [ ] = dose if it differs, or a comment. Rows were chosen to be rich in hits. Some 2.4% of all compounds tested hit in one or more screens of this group. Calls come from the whole dose curve; as a rule, active = well fitted curve in the direction sought with a large enough effect; inconclusive = small, poorly fitted or top-dose-only effect, or another doubt; inactive = no such curve, though single readings can be large; an effect the other way counts as inactive or inconclusive. Potency is the fitted concentration of half-maximal effect.

SMILES	Pol eta inh	POLB inh	WRN inhibitor	Pol kappa inh	FEN1 inhibitor	POLI inh
O=c1cc(-c2ccccc2)oc2cc(O[C@@H]3O[C@H](CO)[C@@H](O)[C@H](O)[C@H]3O)c(O)c(O)c12	/	/	/	10µM*	/	/
COc1cc(CCC(O)CC(=O)CCc2ccccc2)ccc1O (configuration not stated)	-11.9%	25.1µM*	-0.2%[11.6 µM]	-22.5%	-12.9%	79.4µM*
Cc1ccc2c(CC(=O)NNC(=O)c3ccccc3O)coc2c1	?	/	-8.3%[11.6 µM]	-38.9%	2.1%	44.7µM*
c1coc(CSSCc2ccco2)c1	20µM*	/	50.1µM*	8.91µM*	?	?
Cc1ccc(CCNC(=O)c2cc3ccccn3n2)cc1	-12.3%	-12.6%	/	-18.9%	18.2%	13.0%
O=C(O)CN1C(=O)c2ccc(Oc3ccc4c(c3)C(=O)N(CC(=O)O)C4=O)cc2C1=O	31.6µM*	25.3%	-2.4%[57.1 µM]	-36.9%	-5.3%	-8.6%
COc1ccc2c(CC(=O)Nc3ccccc3OC)coc2c1	-13.9%	2.1%	-4.3%	2.3%	-5.5%	12.1%
C=CC[n+]1cccc2cccc(O)c21	/	/	/	2.9%	-0.6%	12.6µM*
CCN1CC2=C(OC(N)=C(C#N)C2c2cccs2)/C(=C\c2cccs2)C1 (configuration not stated)	-27.2%	6.9%	-10.1%[11.6 µM]	-24.1%	-16.4%	39.8µM*
O/C(=C\c1nc2ccccc2nc1/C=C(\O)c1ccccc1)c1ccccc1	-1.3%	-11.1%	44.7µM*	0.0%	-10.6%	30.5%
CC[C@H](C)C(C(=O)N1CCN(C(=O)OC(C)(C)C)CC1)n1cc(C(Cc2ccc(O)cc2)NC(=O)OC(C)(C)C)nn1 (some centres not stated)	-16.4%	20.1%	8.4%	18.3%	9.7%	5.6%
Cc1nnc(NC(=O)Cc2cccs2)s1	?	35.5µM*	-15.8%[57.1 µM]	?	-6.1%	44.7µM*
O=C(C[N+]12CN3CN(CN(C3)C1)C2)c1ccc(Cl)cc1	/	/	/	1.4%	14.4%	-4.8%
CC1=NN(c2ccc(C(=O)OC(C)C)cc2)C(=O)/C1=C\C=C\c1ccco1	?	50.1µM*	-4.0%	-2.7%	-9.2%	-1.5%
Cc1cc(/C=N/NC(=O)C(O)(c2ccccc2)c2ccccc2)c(C)n1-c1ccc(C(=O)O)cc1	79.4µM*	?	0.6%[11.6 µM]	-22.4%	-14.3%	?
CC1Cc2ccccc2N1C(=O)COC(=O)c1ccc(N(C)C)cc1 (configuration not stated)	7.94µM*	/	56.2µM*	50.1µM*	-8.5%	12.6µM*
O=C(c1ccccc1)C(I)(I)N1CCOCC1	/	/	/	-11.2%	13.2%	6.9%
Cc1ccc(-c2cc(C(=O)Nc3ccccc3C(N)=O)c3ccccc3n2)o1	50.1µM*	/	?	-20.3%	-25.9%	?
CCCn1c(=O)c2ccccc2n2c(SCCNCCO)nnc12	-16.5%	0.159µM*	6.5%	-5.9%	16.0%	-24.5%
NC(=O)N/N=C/c1c(O)ccc2oc3c(c12)CCCC3	-16.1%	2.7%	-4.5%	-2.2%	-30.7%	51.5%
COc1ccc(/C=N\NC(=O)c2ccc(-c3ccccc3)cc2)c(OC)c1OC	-8.0%	-0.8%	-11.8%	-7.7%	-2.0%	29.4%
COc1ccc(CCNC(=O)C(=O)NCC(c2ccc3c(c2)OCO3)N2CCOCC2)cc1 (configuration not stated)	-4.2%	-20.2%	/	0.2%[60.1 µM]	9.8%	?
COc1ccc(N2CCN(c3oc(/C=C/c4cc(OC)c(OC)c(OC)c4)nc3C#N)CC2)cc1	-5.8%	33.7%	/	-1.9%	-12.4%	11.3%
CCn1c(SCC(=O)NCc2ccco2)nnc1-c1ccc(N(C)C)cc1	/	/	/	-15.1%	-15.1%	2.5%
Cc1ccc(NS(=O)(=O)c2cc([N+](=O)[O-])ccc2NNC(=S)Nc2cccc(Cl)c2)c(C)c1	39.8µM*	?	?	-31.1%	?	-7.9%
SMILES	Pol eta inh	POLB inh	WRN inhibitor	Pol kappa inh	FEN1 inhibitor	POLI inh
CC(=O)c1sc2nc(C)cc(C)c2c1N	-12.9%	-0.1%	-18.5%	-9.3%	-2.8%	0.4%
Nc1ncnc2c1nc(Br)n2C1O[C@H]2COP(=O)(O)O[C@@H]2C1O (some centres not stated)	-3.4%[57.1 µM]	5.4%[57.1 µM]	/	/	/	1.9%[58.9 µM]
Cc1ccc(NC(=O)C(C)OC(=O)c2ccc(Cl)nc2)cc1S(=O)(=O)N1CCOCC1 (configuration not stated)	20µM*	/	-16.9%	-15.2%	-4.1%	?
CCCCNc1nc(=S)[nH]c2cc(OC)c(OC)cc12	-5.3%	89.1µM*	-24.3%	-3.5%	-20.8%	4.5%
c1ccc(-c2oc3ncnc(NCCCN4CCOCC4)c3c2-c2ccccc2)cc1	2.2%	0.7%	-1.0%	-7.4%	-18.6%	12.0%
C=CCNC(=O)/C(=C\c1ccc(Br)cc1)NC(=O)c1ccccc1OC	-11.8%	0.141µM*	-26.7%[57.1 µM]	4.3%	0.5%	-1.4%
Cn1nnnc1SCC1=C(C(=O)O)N2C(=O)C(NC(=O)C(OC=O)c3ccccc3)C2SC1 (configuration not stated)	/	/	/	22.4µM*	/	/
COc1cc(/C=C2\SC(N)=NC2=O)ccc1OCC(=O)Nc1ccc(C)cc1	?	3.55µM*	-9.4%[11.6 µM]	-41.9%	-20.0%	79.4µM*
CC(C)=CC(=O)Oc1ccc(C(=O)N(C)c2ccccc2I)cc1	/	/	/	-2.9%	4.4%	4.3%
COc1cccc(NC(=O)c2ccccc2OCC(=O)Nc2ccc(Br)cc2)c1	/	/	/	-3.0%	-18.2%	4.2%
Cc1cccc(NC(=O)c2cn(-c3ccccc3)nc2-c2ccccc2)c1C	-13.0%	4.3%	/	-24.3%	-3.1%	-1.7%
CSc1ccc(/C=N/NC(=O)CN2CCN(Cc3ccccc3Cl)CC2)cc1	-9.8%	0.199µM*	-2.4%	-5.8%	-10.6%	8.4%
CCOC(=O)c1c(-c2ccccc2)csc1NC(=O)c1nc(S(=O)(=O)CC)ncc1Cl	-3.0%	8.0%	/	16.7%	0.7%	-2.2%
NS(=O)(=O)c1ccc(N/N=C/c2ccc(O)cc2O)c([N+](=O)[O-])c1	?	25.1µM*	?	?	-24.3%	50.1µM*
COc1cc2c(cc1OC)-c1cc3ccc4c(c3c[n+]1CC2)OCO4	?	39.8µM*	7.5%[11.6 µM]	-21.0%	?	14.1µM*
Cc1ccc(NC(=O)c2cc(NC(=O)c3ccco3)ccc2N2CCOCC2)cc1	-1.7%	1.2%	1.6%	-11.4%	-12.5%	23.1%
COc1cc2c(cc1OC)C1O[C@](c3ccsc3)(C2)Oc2cc(C)n(Cc3ccccc3)c(=O)c21	/	-0.5%[22.9 µM]	/	/	/	/
Nc1ccc(/C=C/c2ccnc3ccccc23)cc1	/	/	/	3.1%	-7.4%	15.8%
Cc1cc(=O)n2nc(-c3ccccc3)sc2n1	8.3%	?	-6.5%	-1.5%	1.1%	15.8%
Brc1ccc[n+](CCc2ccccc2)c1	/	/	/	-3.7%	-17.6%	-0.7%
